Consider 39 compounds from PubChem BioAssay (NCI).

About 83,000 compounds went through this panel and 20% of them were active in at least one assay; those are over-represented in the sample as a whole.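 Cells were grown in 96-well plates and exposed to the test compound at a single concentration for 48 hours; results are reported as percent growth, with values below 10 considered active.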 Activity calls are given as the source filed them.

The test system of the assay is M14 melanoma. Briefly: NCI-60 one-dose screen, 48 h (100 = growth as untreated, 0 = no growth, -100 = all killed). Conditions: 10 µM unless noted.
As to `CC(C)(C)c1ccc(Cn2cc(CSc3nc4ccccc4s3)nn2)cc1`, the growth is 97% (inactive). As to `CCN1CCN(Cc2ccc(Cc3ncc(F)c(-c4cc(F)c5nc(C)n(C(C)C)c5c4)n3)nc2)CC1`, the growth is 45.2% (inactive). `CC(=O)NCC(=O)N1[C@@H]2CC[C@H]1c1ccc(Nc3ncc(C(F)(F)F)c(NC4CCC4)n3)cc12`: the growth is 26.9% [2.5 µM] (inactive). The value for `O=C(NOCCO)c1cc(CN2OCCCC2=O)c(F)c(F)c1Nc1ccc(I)cc1F` was 9.12% (active); that for `CC(C)CC(=O)Nc1n[nH]c2c1CN(C(=O)C1CCN(C)CC1)C2(C)C` was 22.2% (inactive).

As for `Cc1ccc(N)cc1CN1C(=O)c2ccccc2C1=O`, the growth is 96.9% (inactive). The value for `COCc1c(-c2ccc(NC(=O)Nc3cc(C(F)(F)F)ccc3F)c(F)c2)c2c(N)ncnn2c1CN1CCOCC1` was -41% (active).

As to `O=C(CNc1nc2ccccc2s1)Nc1ccc(-c2nc3ccccc3s2)cc1`, the growth is 115% (inactive). For `N#CC[C@H](C1CCCC1)n1cc(-c2ncnc3[nH]ccc23)cn1`, the growth is 77.9% (inactive). Next, `C=CC(=O)Nc1cc2c(Nc3ccc(F)c(Cl)c3)ncnc2cc1C#CC(C)(C)N1CCN(C)CC1`: -90% (active); `CC(=O)C1=C(C)NC(SCc2nnc(-c3ccc(C)cc3)o2)=NC1c1ccc(F)cc1` (centres undefined): 96% (inactive). The value for `CNC(=O)c1ccc(Nc2ncc(C(F)(F)F)c(NCc3nccnc3N(C)S(C)(=O)=O)n2)cc1` was 8.04% (active). The value for `C/C=C/C=N/NC(=S)Nc1ccccc1` was 96.5% (inactive); that for `COc1cc(N2CCC(N(C)C)CC2)ccc1Nc1ncc(Cl)c(Nc2ccccc2P(C)(C)=O)n1` was 10.3% (inactive); that for `CN1CCN(CCCOc2cccc3nc(Nc4ccc(Cl)c(C(F)(F)F)c4)ccc23)CC1` was -54.6% (active).

Regarding `C#Cc1cccc(Nc2ncnc3cc(OC)c(OCCCCCCC(=O)NO)cc23)c1`, the growth is 2.66% (active). The value for `Cc1ccc(-n2nc(C(C)(C)C)cc2NC(=O)NCc2cc(F)ccc2Oc2ccc3c(cnn3CCO)c2)cc1` was 9.06% (active); that for `Cn1ccnc1C(=O)/C=C/c1ccc(CC(=O)Nc2ccc(Br)cc2)cc1` was 53.6% (inactive); that for `Cc1[nH]n(C(N)=S)c(=O)c1N=Nc1ccc(S(=O)(=O)Nc2ccncn2)cc1` was 106% (inactive). Next, `Cc1[nH]c(/C=C2\C(=O)Nc3ccc(F)cc32)c(C)c1C(=O)NC[C@H](O)CN1CCOCC1`: 7.61% (active); `Cn1ncc(Cl)c1-c1cc(C(=O)N[C@H](CN)Cc2cccc(F)c2)sc1Cl`: -54.8% (active); `Cn1cc(-c2ncnc3ccc(-c4cnc(Cl)c(NS(C)(=O)=O)c4)cc23)c2ccccc21`: 9.65% (active). With `O=[N+]([O-])c1cc(Br)cc2c1[nH]c1ccc(Br)cc12`, the growth is 70.5% (inactive).

On to `COc1ccc2c(OCc3nnc4ccc(-c5ccccc5)nn34)ccnc2c1`, for which the growth is 104% [2.5 µM] (inactive). The value for `CC(=O)O[C@]1(C)C[C@H](O)[C@]2(O)C=CO[C@H](O[C@@H]3O[C@H](CO)[C@@H](O)[C@H](O)[C@H]3O)[C@@H]21` was 98.6% (inactive); that for `COc1cc2cc(NCc3ccc(F)cc3)nc(C)c2cc1OC` was 32.2% (inactive); that for `O=C(Nc1nc2cccc(-c3ccc(CN4CCS(=O)(=O)CC4)cc3)n2n1)C1CC1` was 90.8% (inactive).

With `N#Cc1c(-c2ccc(Cl)cc2)csc1NC(=O)Nc1cccc(C(F)(F)F)c1`, the growth is 20.4% (inactive). Next, `O=C(c1ccc(/C=C/c2n[nH]c3ccccc23)cc1)N1CCNCC1`: 27.8% (inactive); `Cc1cnc(Nc2ccc(OCCN3CCCC3)cc2)nc1Nc1cccc(S(=O)(=O)NC(C)(C)C)c1`: -48% (active); `CO[C@H]1C[C@@H]2CC[C@@H](C)[C@@](O)(O2)C(=O)C(=O)N2CCCC[C@H]2C(=O)O[C@H]([C@H](C)C[C@@H]2CC[C@@H](OCCO)[C@H](OC)C2)CC(=O)[C@H](C)/C=C(\C)[C@@H](O)[C@H](OC)C(=O)[C@H](C)C[C@H](C)\C=C/C=C/C=C/1C`: 62.2% (inactive). In the case of `COc1cc(F)c(F)c(Nc2ccc(I)cc2F)c1NS(=O)(=O)C1(C[C@H](O)CO)CC1`, the growth was 7.68% (active). Next, `Nc1ccc(S(=O)(=O)O)c2cc(S(=O)(=O)O)cc(O)c12`: 90.7% (inactive).

For the compound `COc1cc2ncnc(Nc3ccc(F)c(Cl)c3)c2cc1NC(=O)/C=C/CN1CCCCC1`, the growth is -72% (active). Next, `COc1ccc(C(=O)N2c3ccccc3Sc3ccccc32)c(F)c1`: 2.04% (active); `O=S1(=O)OC(c2ccc(O)c(Cl)c2)(c2ccc(O)c(Cl)c2)c2ccccc21`: 105% (inactive).

Turning to `C[C@H](NC(=O)c1c(N)nn2cccnc12)c1cc2cccc(C#Cc3cnn(C)c3)c2c(=O)n1-c1ccccc1`, the growth was 29.5% (inactive).

For the compound `Cc1cc(O)cc(-c2c(-c3ccnc(-c4cccnc4)c3)cnn2C)c1`, the growth was 66% (inactive). The value for `CN1CCN(CCOc2cc(OC3CCOCC3)c3c(Nc4c(Cl)ccc5c4OCO5)ncnc3c2)CC1` was 79.4% (inactive).
